Screening data as filed in PubChem BioAssay.
LDHA inh – qHTS assay for inhibitors of human lactate dehydrogenase; L-lactate dehydrogenase A chain (Homo sapiens), P00338; purified LDHA, NADH/diaphorase-resazurin fluorescence; hits give low values; activity change, % (values are at about 110 or 230 µM); 0.15% of 480,000 active; AID 1347041, 2019; in the data active = activity change below about -30%; inconclusive = mostly about -25% to -30%;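 also: plate controls were DMSO wells for no effect and wells without enzyme for full effect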
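Human LDH5 at 2 nM final in Tris HCl pH 7.4 with 0.06 mM NADH and 0.2 mM pyruvate, reacted 5 minutes at room temperature. Remaining NADH coupled via diaphorase/resazurin; resorufin fluorescence read at 0 and 20 minutes, normalized to enzyme-free and DMSO wells.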
ClpP mod – qHTS Assay for Activators of ClpP | ATP-dependent Clp protease proteolytic subunit (Bacillus subtilis (strain 168)), P80244 | purified B. subtilis ClpP, FRET peptide cleavage, 20 min | 1.9% of 340,000 active | Potency, µM (doses to about 57.5 µM), for inactives: at the highest dose activity change, negative = active; active = well fitted falling curve with a large enough effect; inconclusive = small, poorly fitted or top-dose-only effect; inactive = no such curve, though single readings can be large or run the other way; also: potency is read from the fitted curve at half-maximal effect; the source files actives as falling curves though it sought activators and does not explain the sign; nearly all actives have a fitted effect of over 65% in size
Target sequence (P80244 whole entry, looked up): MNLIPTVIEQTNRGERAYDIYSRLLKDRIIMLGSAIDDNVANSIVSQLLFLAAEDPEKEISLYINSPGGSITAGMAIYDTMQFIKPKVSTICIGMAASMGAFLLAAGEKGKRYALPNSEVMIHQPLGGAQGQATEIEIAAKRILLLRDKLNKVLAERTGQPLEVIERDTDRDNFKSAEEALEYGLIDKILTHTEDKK
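Buffer: 100 mM Tris/HCl pH8, 100 mM KCl, 0.05% low protease BSA, 2.5% glycerol, 0.01% Tween-20. ClpP 10 microg/mL final; 20 min RT; delta FRET normalized to ADEP and DMSO controls.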
GLP1R ag – qHTS of GLP-1 Receptor Agonists. Glucagon-like peptide 1 receptor (Homo sapiens), P43220. 0.007% of 380,000 active. Potency, µM (top dose mostly 45.6 µM), for the others: at the top dose activation, hits mostly activators. AID 624172, 2012. HEK293 GLP-1R CRE-luciferase, luminescence, 4-6 h; cells express a hypersensitive GLP-1R form; also: potency is read from the fitted curve at half-maximal effect; % of control where 0% means no effect
HEK293 tox – qHTS of GLP-1 Receptor Inverse Agonists: Cytotox Screen; HEK293 cAMP-luciferase reporter cells, luminescence, 24 h; Potency, µM (top dose mostly 38.3 µM), inactives show at the top dose activity change, negative = inhibition, hits mostly inhibitors; 0.13% of 410,000 active; AID 624418, 2012;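 also: loss of luciferase light is scored as toxicity; potency is read from the fitted curve at half-maximal effect; % is scaled to controls: 0 for no effect and ±100 for the full control effect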
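Compound-treated cells are incubated 24 hr at 37 deg C under 5% CO2 after a 12 hour attachment period, then luciferase detection reagent is added and luminescence is measured following 12 min at room temperature; lowered signal indicates toxicity.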
p53 reactivator – qHTS assay for re-activators of p53 using a Luc reporter. H1299 p53-A138V BP100-luciferase reporter, luminescence, 24 h. Potency, µM (series often up to 92.2 µM), without a hit: at the highest dose activity change, positive = activation, usual class: activators. AID 504706, 2011. 0.063% of 320,000 active; also: potency is read from the fitted curve at half-maximal effect; % of control where 0% means no effect; nearly all actives have a fitted effect of over 45% in size
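p53-null H1299 cells stably carrying temperature-sensitive p53-A138V and a BP100-luciferase reporter were pinned with compounds (4-point, 1:5 series) and held 24 hrs at 37 deg C. Luminescence was read 10 min after detection reagent.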
GLP1R inv ag – qHTS of GLP-1 Receptor Inverse Agonists (Inhibition Mode) | Glucagon-like peptide 1 receptor (Homo sapiens), P43220 | 1.6% of 410,000 active | HEK293 GLP-1R CRE-luciferase, luminescence, 24 h; GLP-1R form is constitutively active | Potency, µM (highest dose often 38.3 µM), inactives show at the highest dose activity change, negative = inhibition, hits mostly inhibitors; also: potency is read from the fitted curve at half-maximal effect; % is scaled to controls: 0 for no effect and ±100 for the full control effect; nearly all actives have a fitted effect of over 55% in size
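GLP-1R inverse agonism mode: basal reporter luminescence in engineered HEK293 cells measured after one day of compound exposure at 37 deg C, with a 12 min room-temperature detection step.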
* = called active by the depositor. Sampled rows, rich in hits. Any-hit rate of the full collection: about 2.9%. Unless noted, calls follow the shape of the dose curve; as a rule, active = well fitted curve in the direction sought with a large enough effect; inconclusive = small, poorly fitted or top-dose-only effect, or another doubt; inactive = no such curve, though single readings can be large; an effect the other way counts as inactive or inconclusive.

Screening COCCNC(=S)N/N=C(\C)c1ccc(Cl)c(Cl)c1Cl returned LDHA inh -6, GLP1R ag 21%, HEK293 tox 3.5µM*, p53 reactivator -2% and GLP1R inv ag inconclusive.
For COc1ccc2[nH]c(=O)c(CN(CCO)C(=O)c3cccs3)cc2c1 the results were LDHA inh 3, ClpP mod -29%, GLP1R ag -10%, HEK293 tox 0%, p53 reactivator -7% and GLP1R inv ag 0%.
CC1(C)C2CC=C(/C=N/NC(=S)NC3CCCCC3)C1C2 (configuration not stated) was read as LDHA inh 1.
Screening Cc1ccc(NC(=O)c2ccccc2-c2ccccc2C(=O)O)cc1 returned LDHA inh -2, ClpP mod -1%, GLP1R ag 1%, HEK293 tox -1%, p53 reactivator -9% and GLP1R inv ag 11%.
For O=C(O)CCc1ccc(S(=O)(=O)Nc2ccccc2C(=O)NCCc2ccccc2)cc1 the results were LDHA inh -3, GLP1R ag 7%, HEK293 tox -11%, p53 reactivator inconclusive and GLP1R inv ag 0%.
CC(C)CCNC(=O)Cn1c(-c2cccs2)cc2cc(F)ccc21 was read as LDHA inh -3, ClpP mod 32µM*, HEK293 tox 4% and GLP1R inv ag -23%.
`CSc1nnc2c(n1)c(C)nn2-c1ccc(C)cc1` gave LDHA inh -7, ClpP mod -8%, GLP1R ag -10%, HEK293 tox 4%, p53 reactivator -4% and GLP1R inv ag 20%.
`Cc1ccc(NC(=O)N2CCc3c([nH]c4ccccc34)C2c2ccccc2F)c(Cl)c1` (configuration not stated) gave LDHA inh 0, ClpP mod -3%, HEK293 tox -12% and GLP1R inv ag 10µM*.
For Nc1ccc(Sc2cnn(-c3ccccc3)c(=O)c2Cl)cc1 the results were LDHA inh -4, ClpP mod 20µM*, GLP1R ag 9%, HEK293 tox -14%, p53 reactivator 6% and GLP1R inv ag -28%.
For COc1cccc(-c2noc(CCCC(=O)NCc3ccco3)n2)c1 the results were LDHA inh -2, ClpP mod -1%, HEK293 tox 0% and GLP1R inv ag -4%.
For NC(=O)c1c(NC(=O)c2ccco2)sc2c1CCCC2 the results were LDHA inh -3.
For OC(c1ccc2ccccc2c1)c1ncc(-c2ccc(C(F)(F)F)cc2)[nH]1 (configuration not stated) the results were LDHA inh -8, ClpP mod -9%, GLP1R ag -2%, HEK293 tox -22% and GLP1R inv ag 10µM*.
`CC1(C)Cc2c(sc(NC(=S)NC(=O)c3ccccc3)c2C(=O)O)CO1` gave LDHA inh 1, ClpP mod -1%, GLP1R ag 0%, HEK293 tox 5%, p53 reactivator 0% and GLP1R inv ag 1%.
